# Source: PubChem BioAssay AID540253 (National Center for Advancing Translational Sciences (NCATS), 2011)
# Screen size: about 340,000 compounds; about 240 (0.071%) were called active. About 5% were inconclusive and are not listed. The list comes from a sample in which actives are over-represented; it also holds similar structures and randomly drawn compounds. Values without a mark were called inactive. The call rests on the fitted dose curve.
# Biological target: Snurportin-1 (Homo sapiens) + GTP-binding nuclear protein Ran (Homo sapiens) + Importin subunit beta-1 (Homo sapiens) (UniProt O95149+P62826+Q14974)
# Assay: qHTS Assay for Inhibitors of RanGTP induced Rango (Ran-regulated importin-beta cargo) - Importin beta complex dissociation; further: nearly all actives have a fitted effect of over 45% in size; on activity change, negative = inhibition: % of control where 0% means no effect
# Conditions: Biochemical FRET Rango-importin beta; series mostly up to 46.1 µM; activity change, negative = inhibition: at the top concentration
# Text: NIH Molecular Libraries Probe Production Centers Network [MLPCN] NIH Chemical Genomics Center [NCGC] MLPCN Grant: R03 MH090808-01A1 Assay Submitter (PI): Petr Kalab NCGC Assay Overview: The small GTPase Ran regulates transport of macromolecules between the nucleus and the cytoplasm (nuclear transport) and has important functions in mitotic spindle assembly, nuclear envelope (NE) formation and nuclear pore complex (NPC) assembly. RanGTP gradient is thought to promote spindle assembly by providing a spatial clue to microtubule nucleation and Aurora A activation. Because the localized release and binding of importin alpha cargos relays this spatial clue to SAFs, inhibitors of the Rango - importin beta complex can then be used in further understanding their role in cell cycle specifically in mitosis progression. […] Activation of Aurora A has been linked to different types of cancer and a number of Aurora kinase inhibitors are being developed as potential canter therapeutics; therefore, identified inhibitors of this complex could be developed into potential anti-mitotic probes for cancer treatment. Purified recombinant proteins Rango - importin beta and RanGTP-RCC1 stock premixes were provided by the assay submitter. The assay used a fluorescence resonance energy transfer (FRET) Rango biosensor that contains the IBB of human snurportin 1 flanked by yellow fluorescent protein (EYFP) at the amino terminus and cerulean CFP10 at the carboxy terminus. […] RanGTP binding to the complex (in the presence of RCC1) releases the Rango from the complex. The flexibility of the IBB in the freed Rango allows the donor - acceptor fluorophores to interact, resulting in a high FRET signal. Inhibitors will therefore be identified based on the ability to interfere with the FRET signal increase. DMSO treated and no RanGTP-RCC1 (buffer only) wells were used as negative and positive controls respectively. FRET readings were obtained at two time points. FRET reading prior to importin beta addition (pre-read) were used flag potential compound interference; FRET reading after importin beta addition (post-read) were used to identify inhibitors.
# NCGC Assay Protocol Summary: Two and a half uL/well of Rango- importin beta premix solution (0.1 uM Rango, 0.25 uM importin beta, 1x PBS, 1mM DTT, 0.02% Tween-20, 0.1% BSA final concentrations) was dispensed into 1536-well assay plates (Greiner, solid black medium-binding plates) with Aurora Discovery BioRAPTR Flying Reagent Dispenser (FRD; Beckton-Dickenson). Compound solution (23 nL) was transferred to the assay plate using Kalypsys pin tool equipped with a 1536-pin tool and incubated at room temperature for 5 min followed by a FRET pre-read using the PerkinElmer Envision plate reader. Two and a half uL/well of RanGTP-RCC1 premix solution (0.6 uM Ran, 2mM GTP, 0.2 uM RCC1, 1x PBS, 1mM DTT, 0.02% Tween-20, 0.1% BSA final concentrations) were then added and incubated at room temperature giving a final reaction volume of 5uL. After 45min FRET post-read was obtained via the Envision plate reader using the same optics and settings as the pre-read (CFP/YFP optimized dual optical module D450/D505; excitation mirror CFP 430/24 nm; and emission filters CFP 486/10 nm and YFP 530/10 nm).
# Potency means the concentration at half of the fitted maximal effect.
Compound,"activity change, negative = inhibition [%]",Potency
CC(=O)CSc1nc(CCc2ccccc2)c(C#N)c(=O)[nH]1,-1.86,
CCCN(C(=O)COC(=O)CNS(=O)(=O)c1ccc(NC(C)=O)cc1)C1CCS(=O)(=O)C1 (stereo not given),-7.66,
CCOC(=O)C1CCCN(C(=O)C2CCN(S(=O)(=O)c3ccc(Cl)c(C(F)(F)F)c3)CC2)C1 (stereo not given),8.65,
C[C@@H]1NS(=O)(=O)c2cc(Cl)ccc2O[C@@H]1c1ccccc1,7.4,
Cn1cc(C2OC(=O)c3ccccc32)c2ccccc21 (stereo not given),-1.39,
CSCCC(NC(=O)COc1ccccc1)C(=O)OCc1ccc(Cl)cc1 (stereo not given),18.7,
C[n+]1cccc(C(=O)O)c1,10.9,
CCC1([N+](=O)[O-])COC(c2ccc(C(C)C)cc2)OC1 (stereo not given),4.48,
O=C(Cc1ccc([N+](=O)[O-])cc1)NCCc1ccc2c(c1)OCO2,12.1,
O=C(Cc1ccc(NC(=O)C2CCCN(C(=O)C3CCCCC3)C2)cc1)Nc1cccc(C(=O)N2CCCCC2)c1 (stereo not given),-0.0587,
CC(C)Sc1nc(N)nc2c1ncn2C1OC(CO)C(O)C1O (stereo not given),0.224,
C[C@@H]1ON(C)[C@H]2C[C@H]3c4cc(N5CCN(C)CC5)ccc4CCN3C(=O)[C@@H]12,-18.3,
COc1ccc(C(=O)Nc2cccc(/C=C(/CCC(=O)O)c3nc4ccccc4s3)c2)cc1,11.4,
Cc1cccc(NS(=O)(=O)c2ccc([N+](=O)[O-])cc2)n1,-2.17,
O=c1oc2ccccc2c(=O)c2ccccc12,-1.68,
O=S1(=O)CCOC[C@H](Cc2ccccc2)N1Cc1ccccc1Br,-14.1,
NC1=NOC(=O)C1C1CCCCC1 (stereo not given),41.4,
COC1=CC(=O)OC(C)(c2ccccc2)C1 (stereo not given),-0.43,
CN(C(=O)c1cccc(NC(=O)Cc2cccc(NC(=O)C3CCCN(C(=O)C4CC4)C3)c2)c1)C1CCC1 (stereo not given),9.2,
COc1ccccc1C(=O)c1ccccc1C(=O)c1ccccc1,6.28,
CCOc1ccccc1NC(=S)C(=C([O-])c1ccc2c(c1)OCCO2)[n+]1ccc(CC)cc1,7.69,
O=C(NNC(=O)C1CCCC1)c1ccc(F)cc1,-12.5,
COc1ccc2oc(N)nc2c1,-10.7,
Cc1cc(NC(=O)C(C)SCC(=O)Nc2cccc(S(=O)(=O)N3CCCCCC3)c2)no1 (stereo not given),-9.26,
COc1ccccc1N(CC(=O)Nc1c(C)n(C)n(-c2ccccc2)c1=O)S(=O)(=O)c1ccccc1,15.2,

Compound,"activity change, negative = inhibition [%]",Potency
CCN(CC)S(=O)(=O)c1cccc(NC(=O)c2ccc(S(=O)(=O)N3CCCC3)cc2)c1,-1.05,
Cc1nc(N)nc(Cl)c1CCC1OCCO1,18.9,
Cc1cccc(CC2(O)C(=O)Nc3ccccc32)n1 (stereo not given),16.1,
CC(C)(C)c1nnc2sc(SCC(O)=C(C#N)c3nc4ccccc4[nH]3)nn2c1=O,-17.3,
Cc1nc(N)nc(SCc2ccc([N+](=O)[O-])cc2)c1N,-1.08,
Cn1c(=S)sc2ccc3ccccc3c21,-3.6,
CCc1nnc(NC(=O)c2cc(S(=O)(=O)N3CCN(CC)CC3)ccc2Cl)s1,-2.92,
O=C(NNC(=O)c1ccccc1O)c1ccccc1O,0.604,
CCC(C)C1(C2CCCC2)NC(=O)NC1=O (stereo not given),-4.04,
O=C(/C=C/c1ccc([N+](=O)[O-])o1)NNC(=O)c1ccc(F)cc1,,20.6 µM [inhibitor] (active)
O=C(NN=Cc1ccccc1O)NN=Cc1ccccc1O,25.5,
O=C(OCCOc1ccccc1Cl)c1cc(S(=O)(=O)N2CCCCC2)ccc1N1CCOCC1,-8.97,
CCc1ccc(C(=O)C(C)OC(=O)CN2C(=O)NC3(CCCC3)C2=O)cc1 (stereo not given),9.43,
O=C(NCCc1ccccc1)c1c[nH]c2ccc(F)cc2c1=O,5.88,
COc1ccc(CCNC(=O)c2ccc(NC(=O)CC3SC(N4CCCCC4)=NC3=O)cc2)cc1OC (stereo not given),19.5,
O=C(NCC1CCCCC1)NCC1CCCCC1,-4.77,
O=C(Nc1ccccc1)Oc1cccc2cccnc12,0.533,
O=C(CC1CCCCC1)NCc1ccco1,-9.28,
CCOC(=O)C(CO)NC(=O)C1(NC(C)=O)CCCC1 (stereo not given),-19,
COC(=O)Cc1c(-c2[nH]c3ccccc3c2CC(=O)OC)[nH]c2ccccc12,-26.3,
Cc1ccc(S(=O)(=O)N2CCN(C(=O)c3cc(S(=O)(=O)N4CCOCC4)ccc3F)CC2)cc1,6.87,
CSc1ncnc2c1ncn2CC(=O)C1CCC2C3CCC4=CC(=O)CCC4(C)C3CCC12C (stereo not given),-2,
CN(CCc1ccccc1)C(=O)c1cccc(NC(=O)Cc2cccc(NC(=O)C3CCCN(C(=O)CCc4ccccc4)C3)c2)c1 (stereo not given),-6.42,
Nc1cc2c(cc1Br)-c1ccc(F)cc1C2=O,-2.67,
O=C(Cc1ccc(NC(=O)C2CCCN(C(=O)CCc3ccccc3)C2)cc1)Nc1ccc(C(=O)N2CCOCC2)cc1 (stereo not given),-14.9,
